PGC1a acetyl inh = modulators of PGC1a acetylation; U2OS PGC1a acetylation, AlphaScreen anti-acetyl-lysine; with virally co-expressed GCN5 acetyltransferase; inhibition, % at 15.6 µM; 0.17% of 350,000 active; AID 651687;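 active means every replicate shows inhibition of at least 40%; inconclusive means mean inhibition at least 40% but some replicate below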;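 further: 0% = neutral control wells and 100% = positive control wells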
MLL AF4-AF9 inh = inhibitors of human MLL-AF4/AF9 interaction. inhibition, % at 10 µM. P42568. AID 651704. AlphaScreen, biotin-AF4 peptide binding to FLAG-AF9. 0.47% of 350,000 active;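 active means every replicate reaching a set inhibition limit, whatever the replicate mean, cut at about 25% in these data; inconclusive means mean inhibition reaches that limit but some replicates miss it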;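 further: 0% = plate neutral control median and 100% = total signal loss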
ERAP1 inh = inhibitors of human ERAP1 aminopeptidase; Q9NZ08; recombinant ERAP1, Leu-AMC fluorescence, 60 min; inhibition, % at 10.7 µM; 0.15% of 340,000 active; AID 652197;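 active means mean replicate inhibition of at least 30%, or all replicates individually reaching that 30% level; inactive means mean below 30% and not every replicate reaching it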;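 further: 0% = neutral control wells and 100% = L-leucinethiol positive control wells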
GSIS activator = primary screen for activators of insulin secretion dependent on glucose, INS-1E cells, GLuc reporter luminescence. activation, % at 16.6 µM. 0.61% of 370,000 active. INS-1E GLuc reporter insulin secretion, 2-3 h. AID 743287;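 active means lowest replicate activation of at least 40%, so every replicate reaches that level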;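 further: 0% = median of neutral control wells and 100% = median of IBMX positive control wells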
RAD52 inh = blocks human RAD52 DNA annealing; P43351; recombinant RAD52 DNA annealing, FRET fluorescence; inhibition, % at 18.7 µM; 0.46% of 360,000 active;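 active means every replicate showing at least 50% inhibition; inconclusive means mean inhibition at least 50% but not in every replicate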
RAD54 branch = RAD54 (human) branch migration inhibition | AID 602329 | RAD54 Holliday junction branch migration, FAM/BHQ fluorescence | 0.14% of 360,000 active | inhibition, % at 10.4 µM | Q92698;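 active means mean normalized replicate activity at least 40 and at least half of replicates scoring 40 or more; inconclusive means only one of the two criteria met; inactive means mean below 40 and under half of replicates reaching 40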;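 further: 0% = median of neutral control wells and 100% = median of positive control wells; inhibitors cause a drop in the FAM fluorescence signal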
DNA binder FP = binds DNA, flagging false RAD52 inhibitor hits; shares compounds with RAD52 inh; Salmon sperm DNA/acridine orange FP displacement, DNA binding; AC50, µM; 8% of 1,000 active; AID 652128;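 active means fitted half-maximal concentration for signal loss at or below twice the highest dose tested, in every separate run, actives reach about 64 µM in these data; inconclusive means runs disagree, or flat partial signal loss, or poor fit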
* = called active by the depositor; i = inactive; ? = inconclusive; . = no result shown. This is a sample that favours compounds with a hit; in the whole collection about 1.4% have one here.

SMILES	PGC1a acetyl inh	MLL AF4-AF9 inh	ERAP1 inh	GSIS activator	RAD52 inh	RAD54 branch	DNA binder FP
NCCCC[C@H]1CNC(=S)N1CCc1cc(C(F)(F)F)cc(C(F)(F)F)c1	2	5	-6	.	67*	2	i
O=C(COc1ccccc1)Nc1ccc(Cl)c(-c2nc3ncccc3o2)c1	-6	.	.	.	.	2	.
COc1ccc2c3c([nH]c2c1)[C@@H](CO)N(C(=O)Nc1ccccc1F)CC31CCN(C(=O)C2CC2)CC1	2	-16	2	-14	10	.	.
C[C@@H]1CCCCO[C@@H](CN(C)S(=O)(=O)c2cn(C)cn2)[C@H](C)CN([C@H](C)CO)C(=O)c2cc(NC(=O)Nc3ccc(C(F)(F)F)cc3)ccc2O1	0	.	.	1	.	0	.
CN(C)CCCNc1nc2cc(-c3ccsc3)sc2c(=O)n1C	-6	-2	-2	-6	52*	32	i
COc1ccc2c3c([nH]c2c1)[C@H](CO)N(Cc1ccccc1F)CC31CCN(CC2CC2)CC1	-14	14	3	17	-2	.	.
COc1cc(/C=N/n2cnnc2)ccc1OCCOc1ccccc1	28	.	.	.	.	-12	.
COc1cc(/C=C2\SC(=O)N(CCN)C2=O)ccc1OS(=O)(=O)c1cc(C)ccc1C	-1	11	7	-6	84*	.	i
CCN(CC)CCNC(=S)Nc1ccc2nc(N3CCCC3)cc(C)c2c1	9	9	-1	14	76*	.	i
CCCNC(=O)N1C[C@@H](C)[C@H](OC)CN(C)C(=O)c2ccc(NS(C)(=O)=O)cc2OC[C@@H]1C	4	-4	0	6	-6	5	.
COc1cccc(NC(=O)C[C@H]2CC[C@@H]3[C@H](COc4ccc(NC(=O)C5CCCC5)cc4C(=O)N3C)O2)c1	.	.	.	-5	.	.	.
C[C@]12CC[C@H](O)CC1=CCC1C2CC[C@@]2(C)C1CC[C@@H]2NC(=O)[C@@H](N)Cc1cnc[nH]1 (stereo partly drawn)	12	2	-3	0	80*	-9	i
COc1ccc(C#Cc2ccc3c(c2)[C@]2(C(=O)N3)[C@H](C(=O)N3CCN(c4ncccn4)CC3)[C@H]3C(=O)O[C@H](c4ccccc4)[C@H](c4ccccc4)N3[C@@H]2c2ccc(OCCO)cc2)cc1	.	-2	2	.	-19	-2	.
COCCNC(=S)Nc1ccc2nc(N3CCN(C)CC3)cc(C)c2c1	-6	8	3	1	52*	22	i
CCCCN(CC)c1nc(-c2ccncc2)nc2ccccc12	-14	.	.	.	.	12	.
Cc1ccc(C)n1-c1nnc(N2CCC(C(=O)NCCCN3CCN(C)CC3)CC2)s1	3	16	.	12	70*	-5	i
CCCC(=O)N1CCC2(CC1)CN(C(=O)CC)[C@H](CO)c1c2c2ccc(OC)cc2n1C	0	-2	-4	-6	6	.	.
Cc1cc(NC(=O)COC(=O)CCS(=O)(=O)c2ccc(C)c(C)c2)no1	21	6	-1	9	-6	-4	.
COc1ccc(NC(=O)N(C)C[C@H]2Oc3c(NS(=O)(=O)c4ccccc4)cccc3C(=O)N([C@@H](C)CO)C[C@@H]2C)cc1	-11	.	.	0	.	.	.
C[C@H](CO)N1C[C@H](C)[C@@H](CN(C)CC2CC2)Oc2cc(C#CC(C)(C)O)ccc2S1(=O)=O	4	-3	0	10	-3	0	.
C/C(=N\NC(=O)c1nnn(-c2nonc2N)c1CN1CCC(C)CC1)c1ccc(Br)cc1	1	2	1	1	72*	0	i
COc1ccc(N2CCc3c(C)nc4c(OC)cc(OC)cc4c32)cc1	7	3	1	3	87*	.	i
CNC[C@H]1OCCCC[C@@H](C)Oc2ccc(NC(=O)c3ccccc3)cc2C(=O)N([C@H](C)CO)C[C@@H]1C	-3	-2	0	22	3	-1	.
CCCC(=O)Nc1ccc2c(c1)C(=O)N(C)[C@@H]1CC[C@@H](CC(=O)NCc3ccccc3)O[C@H]1CO2	7	-1	-3	1	-15	-9	.
Cc1cc(N2CCN(C)CC2)nc2ccc(NC(=S)NCCC(C)C)cc12	-28	18	10	7	61*	28	i
SMILES	PGC1a acetyl inh	MLL AF4-AF9 inh	ERAP1 inh	GSIS activator	RAD52 inh	RAD54 branch	DNA binder FP
COc1ccccc1CNC(=S)Nc1ccc2nc(N3CCN(C)CC3)cc(C)c2c1	38	27*	-2	-10	77*	19	i
CC(=O)Nc1ccc2c(c1)C(=O)N(C)C[C@H](C)[C@@H](CN(C)C)O2	.	.	.	11	.	.	.
C[C@@H]1CN([C@H](C)CO)C(=O)c2c(c3ccccc3n2C)-c2ccccc2CO[C@H]1CN(C)C(=O)[C@H](C)c1ccccc1	-10	-3	-5	-19	18	.	.
O=C1NC(=Nc2cccc(O)c2)S/C1=C\c1cccnc1	7	5	.	20	-20	.	.
O=S(=O)(c1ccccc1)N1[C@@H]2CNC[C@H]1C2c1ccc(/C=C/c2ccccc2)cc1 (stereo partly drawn)	4	-2	0	-11	49	.	.
CCOC(=O)c1c(CSCc2ccccc2)oc2ccc(O)c(CN(C)C)c12	-16	23	6	-52	61*	24	i
CC1=CC(C)(C)N=C(Nc2nc(C)c3cc(C)cc(C)c3n2)N1	8	12	7	-34	79*	32	i
CCCCCOc1ccc(/C(C)=N/NC2=NCCN2)cc1	18	5	-8	-10	34	13	.
Cc1cc(N2CCN(C)CC2)nc2ccc(NC(=S)NCc3cccs3)cc12	-3	.	2	-6	63*	38	i
COC(CNC(=O)CCc1c(C)nc2c(c(C)nn2-c2ccc(C)cc2)c1C)OC	0	-1	-2	6	-7	-9	.
COc1ccc2c3c(n(C)c2c1)[C@H](CO)N(Cc1ccccc1F)CC31CN(CC2CC2)C1	.	.	.	5	.	.	.
COc1ccc(-c2cc(NC=O)c3ncc(-c4cccc(OC)c4)n3c2)cc1	-1	-4	-4	25	-37	0	.

Screens (PubChem BioAssay)
